# Measured values as given in article PMC7862700, “An all-to-all approach to the identification of sequence-specific readers for epigenetic DNA modifications on cytosine”.
# Columns and labels:
# Assay in all cases: DAPPL (digital affinity profiling via proximity ligation, sequencing); 10 mM Tris-HCl pH 7.5, 50 mM NaCl, 1 mM DTT, 4% glycerol, room temperature, 30 min; GST-TFs on glutathione beads, 16-mer random dsDNA library, 0.1% formaldehyde crosslink after washing; high values mean tight binding
# Conditions in all cases: protein: recombinant; tags: N-terminal GST; dsDNA, one strand shown
# FLI1 = molecular target: T1, FLI1 (Homo sapiens, UniProt Q01543 1-452)
# T1 sequence: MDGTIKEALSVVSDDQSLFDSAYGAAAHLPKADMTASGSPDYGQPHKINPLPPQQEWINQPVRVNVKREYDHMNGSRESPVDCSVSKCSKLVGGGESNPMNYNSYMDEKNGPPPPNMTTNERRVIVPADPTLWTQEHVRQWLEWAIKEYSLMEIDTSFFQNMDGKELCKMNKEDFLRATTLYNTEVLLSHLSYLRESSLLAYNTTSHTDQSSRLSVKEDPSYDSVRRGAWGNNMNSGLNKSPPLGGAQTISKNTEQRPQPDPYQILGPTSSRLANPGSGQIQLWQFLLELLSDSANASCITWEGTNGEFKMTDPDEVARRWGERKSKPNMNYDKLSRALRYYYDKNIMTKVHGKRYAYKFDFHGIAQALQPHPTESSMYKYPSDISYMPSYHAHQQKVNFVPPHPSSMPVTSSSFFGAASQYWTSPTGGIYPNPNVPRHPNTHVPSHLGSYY
# Procedure, shortened: (§1)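 Binding signal is defined as a hexamer's read frequency for one factor over its frequency for the tag-only sample. To obtain reads, GST-fused human transcription factors were expressed in yeast, captured on glutathione beads, barcoded with DNA and pooled with that sample. Pools met 200 nmole of a 16-mer random double-stranded DNA library in Tris/NaCl/DTT/glycerol buffer for 30 min at room temperature before washing, 0.1% formaldehyde crosslinking, proximity ligation (BsaI/T4 ligase, 1 h, 37 °C), PCR and Illumina NextSeq500 sequencing.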
# ELK1 = molecular target: T2, ELK1 (Homo sapiens, UniProt P19419 1-428)
# T2 sequence: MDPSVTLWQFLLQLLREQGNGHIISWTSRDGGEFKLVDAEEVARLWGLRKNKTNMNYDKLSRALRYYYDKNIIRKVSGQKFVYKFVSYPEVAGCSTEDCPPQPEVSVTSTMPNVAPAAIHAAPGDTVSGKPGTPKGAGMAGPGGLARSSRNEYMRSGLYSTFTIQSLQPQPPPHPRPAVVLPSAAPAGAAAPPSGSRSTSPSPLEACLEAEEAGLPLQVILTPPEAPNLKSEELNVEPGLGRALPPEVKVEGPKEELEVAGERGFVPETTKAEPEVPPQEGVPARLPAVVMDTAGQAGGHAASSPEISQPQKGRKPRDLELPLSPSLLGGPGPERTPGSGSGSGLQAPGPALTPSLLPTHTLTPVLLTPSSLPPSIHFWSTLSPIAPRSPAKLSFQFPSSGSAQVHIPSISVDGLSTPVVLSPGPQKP
# Procedure, shortened: as §1
# GABPA = molecular target: T3, GABPA (Homo sapiens, UniProt Q06546 1-454)
# T3 sequence: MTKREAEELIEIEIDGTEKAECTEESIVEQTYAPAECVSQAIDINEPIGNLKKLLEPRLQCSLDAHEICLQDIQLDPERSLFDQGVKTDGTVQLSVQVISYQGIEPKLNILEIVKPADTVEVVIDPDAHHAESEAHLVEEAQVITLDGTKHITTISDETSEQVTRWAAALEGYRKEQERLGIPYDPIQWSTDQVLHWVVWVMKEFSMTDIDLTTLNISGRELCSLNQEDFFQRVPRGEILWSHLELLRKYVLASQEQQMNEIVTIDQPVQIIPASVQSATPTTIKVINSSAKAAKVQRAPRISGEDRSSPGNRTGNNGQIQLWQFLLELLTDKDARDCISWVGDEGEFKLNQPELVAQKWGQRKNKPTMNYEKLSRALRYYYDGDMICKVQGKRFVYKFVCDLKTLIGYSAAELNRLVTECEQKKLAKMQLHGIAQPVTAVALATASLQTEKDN
# Procedure, shortened: as §1
# ERG = molecular target: T4, ERG (Homo sapiens, UniProt P11308 1-479)
# T4 sequence: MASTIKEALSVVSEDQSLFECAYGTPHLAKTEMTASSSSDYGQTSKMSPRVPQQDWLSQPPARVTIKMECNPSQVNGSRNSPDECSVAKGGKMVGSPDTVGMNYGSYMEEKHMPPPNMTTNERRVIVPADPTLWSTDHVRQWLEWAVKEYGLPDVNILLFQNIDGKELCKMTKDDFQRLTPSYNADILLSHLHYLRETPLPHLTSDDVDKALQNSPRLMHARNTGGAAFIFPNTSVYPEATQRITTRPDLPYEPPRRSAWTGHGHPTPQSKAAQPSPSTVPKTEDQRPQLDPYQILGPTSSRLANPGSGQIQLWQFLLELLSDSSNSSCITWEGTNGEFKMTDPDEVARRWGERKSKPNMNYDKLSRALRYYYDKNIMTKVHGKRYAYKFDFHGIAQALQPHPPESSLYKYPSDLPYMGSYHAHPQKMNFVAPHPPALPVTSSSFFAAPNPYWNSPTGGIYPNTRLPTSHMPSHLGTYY
# Procedure, shortened: as §1
# ELF1 = ELF1 (Homo sapiens, UniProt P32519 1-619)
# Chain of ELF1 (P32519 whole entry): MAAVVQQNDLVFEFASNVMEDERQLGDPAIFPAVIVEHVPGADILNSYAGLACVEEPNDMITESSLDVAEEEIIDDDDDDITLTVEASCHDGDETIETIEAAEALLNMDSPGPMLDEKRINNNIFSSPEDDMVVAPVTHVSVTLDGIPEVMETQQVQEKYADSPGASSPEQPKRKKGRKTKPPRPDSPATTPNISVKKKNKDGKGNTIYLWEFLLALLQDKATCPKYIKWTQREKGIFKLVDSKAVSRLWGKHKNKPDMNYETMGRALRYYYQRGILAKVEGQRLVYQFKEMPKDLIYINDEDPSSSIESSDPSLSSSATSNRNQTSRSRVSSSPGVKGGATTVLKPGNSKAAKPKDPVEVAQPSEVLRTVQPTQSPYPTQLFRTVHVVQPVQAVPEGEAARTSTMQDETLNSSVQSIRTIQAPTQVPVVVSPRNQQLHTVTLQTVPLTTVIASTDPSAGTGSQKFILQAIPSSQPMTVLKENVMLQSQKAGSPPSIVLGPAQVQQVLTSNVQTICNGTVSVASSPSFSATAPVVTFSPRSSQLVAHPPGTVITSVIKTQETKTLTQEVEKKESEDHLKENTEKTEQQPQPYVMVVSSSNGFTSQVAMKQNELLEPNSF
# Procedure, shortened: as §1
# EHF = molecular target: T5, EHF (Homo sapiens, UniProt Q9NZC4 1-300)
# T5 sequence: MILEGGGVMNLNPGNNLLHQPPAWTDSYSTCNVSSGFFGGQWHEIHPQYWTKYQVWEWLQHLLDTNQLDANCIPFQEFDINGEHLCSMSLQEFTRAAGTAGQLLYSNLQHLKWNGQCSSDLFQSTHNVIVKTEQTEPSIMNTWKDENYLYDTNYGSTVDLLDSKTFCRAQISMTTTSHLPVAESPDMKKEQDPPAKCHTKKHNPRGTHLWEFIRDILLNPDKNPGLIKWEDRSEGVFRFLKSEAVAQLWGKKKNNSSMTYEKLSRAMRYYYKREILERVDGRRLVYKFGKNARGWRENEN
# Procedure, shortened: as §1
# SPIB = SPIB (Homo sapiens, UniProt Q01892 1-262)
# Chain of SPIB (Q01892 whole entry): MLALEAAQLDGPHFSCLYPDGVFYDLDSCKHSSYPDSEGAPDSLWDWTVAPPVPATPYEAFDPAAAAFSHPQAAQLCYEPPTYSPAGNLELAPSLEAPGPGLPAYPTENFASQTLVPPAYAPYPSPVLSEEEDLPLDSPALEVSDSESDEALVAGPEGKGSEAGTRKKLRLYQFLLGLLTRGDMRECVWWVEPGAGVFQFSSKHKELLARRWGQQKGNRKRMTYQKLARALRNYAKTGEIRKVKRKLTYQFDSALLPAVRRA
# Procedure, shortened: as §1
# ELK3 = molecular target: T6, ELK3 (Homo sapiens, UniProt P41970 1-407)
# T6 sequence: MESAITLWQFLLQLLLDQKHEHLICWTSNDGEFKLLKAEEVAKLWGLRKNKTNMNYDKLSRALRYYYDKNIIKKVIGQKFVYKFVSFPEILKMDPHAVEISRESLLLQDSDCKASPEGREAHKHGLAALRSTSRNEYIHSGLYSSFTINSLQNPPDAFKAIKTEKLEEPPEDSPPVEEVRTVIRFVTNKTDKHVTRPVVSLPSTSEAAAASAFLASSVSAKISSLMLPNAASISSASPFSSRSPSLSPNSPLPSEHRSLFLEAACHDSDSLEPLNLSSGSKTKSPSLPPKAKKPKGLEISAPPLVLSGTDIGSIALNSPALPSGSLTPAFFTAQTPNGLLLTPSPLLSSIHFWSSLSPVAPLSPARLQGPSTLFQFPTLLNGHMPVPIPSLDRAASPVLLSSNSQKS
# Procedure, shortened: as §1
# SPI1 = SPI1 (Homo sapiens, UniProt P17947 1-270)
# Procedure, shortened: as §1
Sequence,binding signal (FLI1),binding signal (ELK1),binding signal (GABPA),binding signal (ERG),binding signal (ELF1),binding signal (EHF),binding signal (SPIB),binding signal (ELK3),binding signal (SPI1)
ATACCA,"1.02 fold enrichment (6-mer frequency, TF over GST control)","1.07 fold enrichment (6-mer frequency, TF over GST control)","1.02 fold enrichment (6-mer frequency, TF over GST control)","1.01 fold enrichment (6-mer frequency, TF over GST control)","1.06 fold enrichment (6-mer frequency, TF over GST control)","1.08 fold enrichment (6-mer frequency, TF over GST control)","1.01 fold enrichment (6-mer frequency, TF over GST control)","1.06 fold enrichment (6-mer frequency, TF over GST control)",–
AATCCA,"1.09 fold enrichment (6-mer frequency, TF over GST control)","1.07 fold enrichment (6-mer frequency, TF over GST control)","1.09 fold enrichment (6-mer frequency, TF over GST control)","1.1 fold enrichment (6-mer frequency, TF over GST control)","1.09 fold enrichment (6-mer frequency, TF over GST control)","1.07 fold enrichment (6-mer frequency, TF over GST control)","1.12 fold enrichment (6-mer frequency, TF over GST control)","1.07 fold enrichment (6-mer frequency, TF over GST control)",–
TGTGTT,"1.19 fold enrichment (6-mer frequency, TF over GST control)","1.1 fold enrichment (6-mer frequency, TF over GST control)","1.06 fold enrichment (6-mer frequency, TF over GST control)","1.03 fold enrichment (6-mer frequency, TF over GST control)","1.03 fold enrichment (6-mer frequency, TF over GST control)","1.09 fold enrichment (6-mer frequency, TF over GST control)",–,"1.26 fold enrichment (6-mer frequency, TF over GST control)",–
TTAGTA,"1.23 fold enrichment (6-mer frequency, TF over GST control)","1.13 fold enrichment (6-mer frequency, TF over GST control)","1.21 fold enrichment (6-mer frequency, TF over GST control)","1.21 fold enrichment (6-mer frequency, TF over GST control)","1.12 fold enrichment (6-mer frequency, TF over GST control)","1.08 fold enrichment (6-mer frequency, TF over GST control)","1.06 fold enrichment (6-mer frequency, TF over GST control)","1.08 fold enrichment (6-mer frequency, TF over GST control)",–
TGTCTG,"1 fold enrichment (6-mer frequency, TF over GST control)","1.1 fold enrichment (6-mer frequency, TF over GST control)","1.11 fold enrichment (6-mer frequency, TF over GST control)","1.05 fold enrichment (6-mer frequency, TF over GST control)","1.06 fold enrichment (6-mer frequency, TF over GST control)",–,"1.16 fold enrichment (6-mer frequency, TF over GST control)",–,"1.17 fold enrichment (6-mer frequency, TF over GST control)"
ATTAGC,"1.17 fold enrichment (6-mer frequency, TF over GST control)","1.08 fold enrichment (6-mer frequency, TF over GST control)","1.08 fold enrichment (6-mer frequency, TF over GST control)","1.15 fold enrichment (6-mer frequency, TF over GST control)","1.11 fold enrichment (6-mer frequency, TF over GST control)","1.07 fold enrichment (6-mer frequency, TF over GST control)","1.03 fold enrichment (6-mer frequency, TF over GST control)","1.09 fold enrichment (6-mer frequency, TF over GST control)",–
CAGATG,"1.05 fold enrichment (6-mer frequency, TF over GST control)","1.09 fold enrichment (6-mer frequency, TF over GST control)","1.04 fold enrichment (6-mer frequency, TF over GST control)","1.09 fold enrichment (6-mer frequency, TF over GST control)","1.08 fold enrichment (6-mer frequency, TF over GST control)",–,–,–,"1 fold enrichment (6-mer frequency, TF over GST control)"
GATATT,"1.11 fold enrichment (6-mer frequency, TF over GST control)","1.17 fold enrichment (6-mer frequency, TF over GST control)","1.06 fold enrichment (6-mer frequency, TF over GST control)","1.12 fold enrichment (6-mer frequency, TF over GST control)","1.13 fold enrichment (6-mer frequency, TF over GST control)","1.12 fold enrichment (6-mer frequency, TF over GST control)","1.13 fold enrichment (6-mer frequency, TF over GST control)","1 fold enrichment (6-mer frequency, TF over GST control)",–
